Source: PubChem BioAssay
Only some compounds are listed: those with a hit (about 9.5% of all), similar ones and a draw of the others.
Pf growth 96h: inhibits malaria parasite growth, 96 h; Potency, µM (titrated, usually from 28.7 µM), hits mostly inhibitors; hit rate 6.9% among 320,000; P. falciparum luciferase reporter growth, 96 h; active = well fitted inhibition curve with a large enough effect; inconclusive = small, poorly fitted or top-dose-only effect, or another doubt; inactive = no such curve, though single readings can be large or run the other way
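Parasite growth measured via integrated firefly luciferase reporter in P. falciparum. Infected erythrocytes at 2% hematocrit, 0.05% parasitemia final were treated 96 hours at 37 C under 5% CO2, and luminescence was read.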
NS1 inh: influenza NS1 inhibition. Potency, µM (top dose mostly 46.1 µM). hit rate 0.4% among 270,000. AID 2326; note: actives are rising curves; nearly all actives have a fitted effect of over 50% in size
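Recovery from NS1-induced slow growth read by OD600 in budding yeast switched to galactose assay medium (pH 6.0, -URA) at 1:100 dilution. Compound 23 nl per well; the matching strain lacking NS1 serves as control.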
RE007 growth inh: less growth of the S. pombe RE007 Vpr strain; hit rate 0.21% among 360,000; S. pombe RE007 Vpr strain, BacTiter-Glo ATP luminescence, 24 h; Potency, µM (highest dose often 92.2 µM), usual class: inhibitors; AID 651644; active = well fitted falling curve with a large enough effect; inconclusive = small, poorly fitted or top-dose-only effect; inactive = no such curve, though single readings can be large or run the other way; note: nearly all actives have a fitted effect of over 50% in size
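Fission yeast strain RE007, carrying one chromosomally integrated HIV-1 vpr copy, was seeded at OD 0.01 in PMG+AL medium with 23 nL pinned compound. After 24 h at 30 °C and 99% humidity, viability was read by BacTiter-Glo luminescence.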
Pf growth 48h: P. falciparum growth inhibition at 48 hours (one generation); P. falciparum luciferase growth in erythrocytes, 48 h; Potency, µM (highest dose often 28.7 µM), actives largely listed as inhibitors; AID 504832; hit rate 5.9% among 310,000; active = well fitted inhibition curve with a large enough effect; inconclusive = small, poorly fitted or top-dose-only effect, or another doubt; inactive = no such curve, though single readings can be large or run the other way
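A one-generation exposure of luciferase-tagged malaria parasites in RPMI 1640/Albumax erythrocyte culture, 37 C and 5% CO2. Inhibition is inferred from decreased luminescence after adding detection reagent.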
SARS PLP yeast: SARS-CoV PLP inhibition in yeast; S. cerevisiae expressing SARS-CoV PLpro, growth rescue; Potency, µM (highest dose often 32.9 µM), most hits filed as activators; hit rate 0.19% among 330,000; AID 485353; note: nearly all actives have a fitted effect of over 55% in size
Of the large screens only hits and unclear results are named; the others gave an inactive call. Unless noted, calls come from the whole dose curve.

O=C(NCc1ccc(Br)cc1)OC1CC2CC1[C@H]1CCCCN1C2=O (stereo partly specified)	none (no result: Pf growth 96h, NS1 inh, Pf growth 48h, SARS PLP yeast)
CCOC(=O)C1CCCN(C(=O)c2cnn3c(C(F)(F)F)cc(-c4ccccc4)nc23)C1 (stereo unspecified)	Pf growth 48h 9.3µM (no result: Pf growth 96h)
C#CCOCCOCCOCCNc1nc(N2CCN(C(=O)CCCCCCCCCCNC(=O)[C@H](CCC(=O)O)n3cc(CCCCCN)nn3)CC2)nc(N2CCN(C(=O)CCCCCCCCCCNC(=O)[C@@H]([C@H](C)O)n3cc(C)nn3)CC2)n1	Pf growth 96h inconclusive, Pf growth 48h 3.3µM (no result: NS1 inh)
Cc1ccc(C(=O)NCc2cccnc2)cc1S(=O)(=O)Nc1ccccc1	none (no result: NS1 inh)
C/C(=N\NC(=S)Nc1cc(S(=O)(=O)N2CCOCC2)ccc1Cl)c1ccc(N2CCOCC2)cc1	Pf growth 96h 1.9µM, Pf growth 48h 1.7µM
C/C(=N\[N+](C)(C)C)c1ccc(C)c(C)c1	none (no result: Pf growth 96h, RE007 growth inh, Pf growth 48h, SARS PLP yeast)
COc1ccc(-c2c(C(F)(F)F)nn(C)c2NC(=O)CSCC(=O)O)cc1	none
CCCCCOC(=O)Cc1c(C)nc(-c2ccccc2)[nH]c1=O	Pf growth 96h inconclusive, Pf growth 48h 1.9µM
Cc1cccc(CSc2nc3ccncc3n2CC(=O)Nc2cc(C)cc(C)c2)c1	Pf growth 96h 8.28µM
CCOc1ccc(NC(=O)C2CCCN(S(=O)(=O)c3ccc4c(c3)CCCN4C(C)=O)C2)cc1 (stereo unspecified)	Pf growth 96h inconclusive, Pf growth 48h 12µM
O=C(c1ccc2c(c1)N(Cc1ccc(F)cc1)CCS2)N1CCOCC1	Pf growth 96h 10µM
Cc1csc(CNC(=O)C2CCC(=O)N(CCc3cccc(F)c3)C2)n1 (stereo unspecified)	none
C/C(=N\NC(=O)c1ccco1)c1ccc(NC(=O)c2ccccc2)cc1	Pf growth 96h 13µM (no result: NS1 inh)
CC(=O)O[C@]1(C(C)=O)CCC2C3C=C(C)C4=CC(=O)CC[C@]4(C)C3CC[C@@]21C (stereo partly specified)	Pf growth 96h inconclusive, Pf growth 48h inconclusive
N#Cc1c(NC(=O)CSc2nnc(-c3ccco3)n2-c2ccccc2)sc2c1CCC2	none (no result: Pf growth 96h)
Cc1cc(C)n(-c2ccc(C(=O)Nc3cccc(S(=O)(=O)N(C)C)c3)cc2)n1	Pf growth 96h inconclusive
COc1cccc(CNCCc2ccc3c(c2)OCO3)c1OC	Pf growth 96h inconclusive
O=[N+]([O-])c1cccn2cc(-c3ccc(Br)cc3)nc12	Pf growth 96h 4.7µM, Pf growth 48h inconclusive
O=C(CNC(=O)c1ccc(Br)o1)Nc1ccc(F)c(S(=O)(=O)N2CCOCC2)c1	Pf growth 96h inconclusive, Pf growth 48h inconclusive (no result: NS1 inh)
COc1ccc(NC(=O)CN(c2ccccc2F)S(=O)(=O)c2ccc(C)cc2)cc1	none
COc1ccc(NC(C)C(=O)N/N=C/c2ccccc2OCc2ccc(Br)cc2)cc1 (stereo unspecified)	Pf growth 48h 9.3µM
COc1cccc(-c2nn(C)c3sc(C(=O)N4CCOCC4)cc23)c1	Pf growth 96h 2.33µM (no result: Pf growth 48h)
CC(=O)Nc1cccc(C(=O)OC(C(=O)c2ccc(C)c(C)c2)c2ccccc2)c1 (stereo unspecified)	Pf growth 96h 10µM, Pf growth 48h inconclusive
CN(c1ccc(OCC(=O)Nc2nc3ccccc3s2)cc1)S(=O)(=O)c1ccccc1	Pf growth 96h 5.2µM, Pf growth 48h inconclusive
CCc1ccc(C(C)NC(=S)NCc2ccc(F)cc2)cc1 (stereo unspecified)	Pf growth 96h 14.7µM, Pf growth 48h 13.1µM
CCOP(=O)(OCC)C(NC(=O)c1cccs1)c1ccccc1 (stereo unspecified)	none
CCOC(=O)C1(CC2CCCCO2)CCN(S(=O)(=O)c2ccccc2)CC1 (stereo unspecified)	Pf growth 96h inconclusive, Pf growth 48h inconclusive
CCN(CC)S(=O)(=O)c1cccc(-c2nnc(SCC(=O)NCCC3=CCCCC3)n2N)c1	Pf growth 96h 12µM
CCOC(=O)C(NC(C)=O)(NC(C)C)C(F)(F)F (stereo unspecified)	none
O=C(NCc1ccccc1)c1ccc2nc(-c3ccco3)c(-c3ccco3)nc2c1	Pf growth 96h 12µM (no result: Pf growth 48h)
COC1=C(OC)C(=O)c2ccccc2C1=O	none (no result: Pf growth 96h, RE007 growth inh, Pf growth 48h, SARS PLP yeast)
O=C(c1cccc(S(=O)(=O)N2CCN(c3ccc(F)cc3)CC2)c1)N1CCCCCCC1	Pf growth 96h inconclusive, Pf growth 48h inconclusive (no result: NS1 inh)
CCCCCC(=O)NC(NC(=S)N1CCOCC1)C(Cl)(Cl)Cl (stereo unspecified)	Pf growth 48h 8.3µM, SARS PLP yeast inconclusive
CC(C)n1ncc2c(C(=O)Nc3cccc(C#N)c3)cc(C3CC3)nc21	Pf growth 96h 5.2µM, Pf growth 48h 6.6µM (no result: NS1 inh)
Cc1cccc(C)c1N=C1SC(CC(=O)Nc2c(C)cccc2C)C(=O)N1CCc1ccccn1 (stereo unspecified)	Pf growth 96h 9.28µM, Pf growth 48h 9.28µM
COC(=O)c1c(NC(=O)c2ccccc2F)sc(C(=O)N2CCOCC2)c1C	none
CCOc1ccccc1-c1cc(C(=O)N/N=C/c2ccc3c(c2)OCO3)c2ccccc2n1	Pf growth 48h 2.33µM (no result: Pf growth 96h)
COc1cc(-c2cc(C(=O)Nc3ccc(S(=O)(=O)Nc4ncccn4)cc3)c3ccccc3n2)cc(OC)c1OC	Pf growth 96h 7.38µM, Pf growth 48h inconclusive
CCNc1nc(-c2sc(NC(=O)C(C)(C)C)nc2C)c(-n2cc(-c3ccccc3)nn2)s1	none (no result: Pf growth 96h, NS1 inh, Pf growth 48h, SARS PLP yeast)
CC(C)c1ccccc1OCC(O)CN1CCN(S(=O)(=O)c2ccc([N+](=O)[O-])cc2)CC1 (stereo unspecified)	Pf growth 96h 2.6µM, Pf growth 48h 3.7µM
Cc1ccccc1C(=O)N1CCN(S(=O)(=O)c2ccccc2)CC1	Pf growth 96h 13µM
CC(C)(C)c1ccc(/C=C/C(=O)N2CCc3ccccc3C2)cc1	Pf growth 96h 0.74µM, Pf growth 48h 0.93µM
Cc1ccc(C(C[N+](=O)[O-])c2c(C)[nH]n(-c3ccccc3)c2=O)cc1 (stereo unspecified)	RE007 growth inh 20µM
Cc1cc(C)c2cc(CN(Cc3nnnn3C3CCCCC3)CC3CCCO3)c(=O)[nH]c2c1 (stereo unspecified)	Pf growth 48h 13µM
CCCN1C(=O)/C(=C/c2cc(C)n(C)c2C)SC1=Nc1ccc(OC)cc1	Pf growth 96h 13.1µM, Pf growth 48h inconclusive
[Hg+][c]1ccccc1	Pf growth 96h 3.38µM, Pf growth 48h 4.78µM (no result: NS1 inh, RE007 growth inh, SARS PLP yeast)
CC(C)CC1NC(=S)N(Cc2ccccc2)C1=O (stereo unspecified)	Pf growth 96h 9.3µM, Pf growth 48h inconclusive
O[C@H](C[C@@H]1CCCCN1)c1ccc2c(c1)oc1ccccc12	none (no result: Pf growth 96h, RE007 growth inh, Pf growth 48h, SARS PLP yeast)
CC(C)n1ncc2c(C(=O)N3CCN(Cc4ccc(Br)s4)CC3)cc(C3CC3)nc21	Pf growth 96h 12µM, Pf growth 48h 4.1µM (no result: NS1 inh)
CC1CCCCC1NC(=O)CSc1nc2ccccc2[nH]1 (stereo unspecified)	none
COCCCn1c(N)c(-c2nc3ccccc3n2C)c2nc3ccccc3nc21	RE007 growth inh inconclusive, Pf growth 48h inconclusive (no result: Pf growth 96h)
COc1cc(C(=O)Nc2c(C(=O)O)[nH]c3ccccc23)cc(OC)c1OC	none
COc1ccc(-c2cccc(C3CC=CC4C3C(=O)N(Cc3ccccc3)C4c3cc(C)ccc3F)c2)cc1 (stereo unspecified)	Pf growth 96h 6.57µM, Pf growth 48h 6.57µM (no result: RE007 growth inh)
CC(C)NCC(O)c1ccc(N)c(C#N)c1 (stereo unspecified)	Pf growth 96h 12µM (no result: NS1 inh, RE007 growth inh, SARS PLP yeast)
C[C@]12CCC(=O)C=C1CC[C@@H]1[C@H]2[C@@H](O)C[C@@]2(C)[C@H]1CC[C@]2(O)C(=O)CO	Pf growth 96h inconclusive (no result: NS1 inh, RE007 growth inh, SARS PLP yeast)
